Source: PubChem BioAssay
BAZ2B inh – BAZ2B (human) inhibition; AlphaScreen BAZ2B-H3K14Ac peptide displacement; Q9UIF8; Potency, µM (titrated, usually from 114 µM), most hits filed as inhibitors; 360,000 compounds, 4.4% hits; further: nearly all actives have a fitted effect of over 60% in size
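Compounds, titrated to a top concentration of 110 uM, were incubated 30 min at room temperature with preformed BAZ2B/acetyl-K14 H3 peptide complex (50 nM each). Proximity signal was measured by AlphaScreen after 20 min with beads.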
HP1b chromo inh – HP1-beta chromodomain-methylated histone interaction inhibition; AlphaScreen HP1-beta / biotin-H3K9me3 peptide binding; P83916; 390,000 compounds, 0.56% hits; Potency, µM (series often up to 114 µM), hits mostly inhibitors; further: nearly all actives have a fitted effect of over 70% in size
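Compound inhibition of the preformed complex between 50 nM HP1-beta and 50 nM biotinylated H3K9me3 peptide was read by AlphaScreen. Buffer was PBS pH 7.4 with 0.01% Tween-20. Incubations ran 30 min at room temperature, with 10 ug/mL donor/acceptor beads.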
L3MBTL1 block – L3MBTL1 (human) inhibition; AlphaScreen L3MBTL1–H3K9me1 peptide binding; Potency, µM (titrated, usually from 57.1 µM), actives largely listed as inhibitors; AID 485360; 230,000 compounds, 0.66% hits; Q9Y468; further: nearly all actives have a fitted effect of over 60% in size
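Read-out is AlphaScreen signal from streptavidin donor and nickel chelate acceptor beads (10 ug/mL final each) bridging L3MBTL1 (50 nM) and biotinylated K9-monomethylated H3(1-15) peptide (75 nM), after 30 min compound exposure at room temperature.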
G9a block – blocks human histone lysine methyltransferase G9a. Q96KQ7. 350,000 compounds, 8.8% hits. Potency, µM (top dose mostly 102 µM), usual class: inhibitors. AID 504332. G9a H3K9 monomethylation, AlphaScreen, 2 h; further: nearly all actives have a fitted effect of over 75% in size
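G9a (20 nM) was preincubated 15 min with compound, then reacted 2 h at room temperature with 500 nM biotin-H3K9 peptide and 20 µM SAM. Monomethyl-H3K9 detected by AlphaScreen using anti-H3K9me1 antibody.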
JMJD2A Tudor inh – blocks the human JMJD2A Tudor domain; Potency, µM (highest dose often 114 µM), actives largely listed as inhibitors; O75164; AlphaScreen JMJD2A-Tudor / H3K4me3 peptide binding; AID 504339; 390,000 compounds, 4.4% hits; further: nearly all actives have a fitted effect of over 50% in size
Sfp PPTase inh – inhibitors of Bacillus subtilis Sfp phosphopantetheinyl transferase. Potency, µM, usual class: inhibitors. Biochemical Sfp PPTase activity, qHTS. 310,000 compounds, 3.5% hits. Q9F4F7;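 further: the enzyme is Sfp with the accession as filed and its product quenches rhodamine fluorescence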
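Sfp 15 nM + cpd, 15 min RT; start w/ rhodamine-CoA 5 uM, BHQ-2-YbbR 12.5 uM (final); 50 mM Hepes pH 7.6, 10 mM MgCl2, 0.01% NP-40, 0.01% BSA; read 525/598 nm at 0 and 30 min.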
Numbers stand for hits; i = inactive; ? = inconclusive; nt = not tested or not shown; ! = not active in a repeat; [ ] = dose if it differs, or a comment. Hits are enriched below; roughly 12% of the tested compounds scored in any of these assays. The call rests on the fitted dose curve; in most records, active means well fitted curve in the direction sought with a large enough effect; inconclusive means small, poorly fitted or top-dose-only effect, or another doubt; inactive means no such curve, though single readings can be large; an effect the other way counts as inactive or inconclusive.

SMILES	BAZ2B inh	HP1b chromo inh	L3MBTL1 block	G9a block	JMJD2A Tudor inh	Sfp PPTase inh
O=C(NCCC(=O)N1CCN(c2ccccc2F)CC1)c1ccco1	i	i	i	i[0.501 µM]	i	nt
Cc1ccc2cccc(OC(=O)c3ccc4c(c3)OCCO4)c2n1	nt	i	i	8.91µM	?	i
C=CCOc1ccc(CNn2cn[nH]c2=S)cc1OC	i	i	i	3.16µM	22.4µM	i
COc1ccc(N2CC(NC(=O)c3ccc(S(=O)(=O)N4CCOCC4)cc3)CC2=O)cc1OC (stereo unspecified)	i	i	nt	i	i	nt
CCOC(=O)c1c(-c2ccccc2)csc1NC(=O)CCN1C(=O)c2ccccc2C1=O	i	i	i	i	i	i
CCC(C)C(=O)N1CCc2cc(-c3csc(N)n3)ccc21 (stereo unspecified)	?	i	i	?	i	i
Cc1ccc(Nc2nc(N)c([N+](=O)[O-])c(N3CCC(C)CC3)n2)cc1C	25µM	?	i	?	56µM	i
CCOC(=O)N1CCN(C(=O)Cn2ncc3ccccc32)CC1	i	i	i	i	79µM	i
COc1ccc(NC(=S)NC2CCCCC2)c(OC)c1	?	?	i	50µM	i	i
Cc1ccc(C(=O)N2NC(c3ccc(F)cc3)C3C(=O)N(c4ccc(C)cc4)C(=O)C32)cc1 (stereo unspecified)	i	i	i	i	i	i
CCCCCC(=O)N[C@@H](c1ccccc1)[C@@H](O)C(=O)O[C@H]1C[C@@]2(O)[C@@H](OC(=O)c3ccccc3)C3[C@](C)(C(=O)[C@H](OC(C)=O)C(=C1C)C2(C)C)[C@@H](O)C[C@H]1OC[C@@]31OC(C)=O (stereo partly specified)	?	i	i	i	i	i
Cc1ccc(NS(=O)(=O)c2ccc3c(c2)[C@H]2C=CC[C@H]2[C@@H](c2ccc(F)cc2)N3)cc1C	?	i	nt	5.62µM	?	nt
O=C(Nc1nnc(C2=COCCO2)o1)c1ccc(F)cc1	22µM	i	nt	nt	56µM	i
COc1ccccc1CNS(=O)(=O)c1ccc(N2CCCC2)cc1Br	nt	i	i	nt	i	nt
CN(C)c1ccc(S(=O)(=O)NCC(=O)NCCOc2ccccc2F)cc1[N+](=O)[O-]	i	i	i	50.1µM	i	nt
O=C(Cn1nnc(-c2ccc(Cl)cc2)n1)N1CCN(C(=O)c2ccco2)CC1	i	i	i	i[12.7 µM]	i	nt
S=c1[nH]nc(-c2n[nH]c3c2CCC3)n1/N=C/C=C/c1ccco1	?	i	28µM	nt	5µM	11µM
CC1CCc2c(sc3nnn(Cc4cccc(C(=O)OC(C)C)c4)c(=O)c23)C1 (stereo unspecified)	i	i	nt	18µM	i	nt
O=S(=O)(Nc1cc(Sc2ncn[nH]2)c(O)c2ccccc12)c1ccccc1	28µM	3.5µM	nt	1.4µM	3.5µM	8.9µM
COc1ccccc1Cn1c(=S)[nH]c2cc(C(=O)NCCN3CCOCC3)ccc2c1=O	i	i	i	?	i	i
Oc1c(C(c2ccccc2F)N2CCC3(CC2)OCCO3)sc2nc(-c3ccco3)nn12 (stereo unspecified)	i	i	nt	i	i	nt
O=C(CSc1nc(=O)n2ccccc2n1)N1CCN(c2ccccc2)CC1	?	i	i	i	i	nt
N#CC1=C2SCN(Cc3ccccc3)CN2C(=O)CC1c1ccc2c(c1)OCO2 (stereo unspecified)	50µM	?	i	?	50µM	1.8µM
Cc1ccccc1-n1c(N)c(C(=O)Nc2ccc(F)cc2)sc1=S	i	i	i	11.2µM	i	?
O=C(NCC(=O)N1CCN(c2ccccc2)CC1)c1cccs1	i	i	nt	nt	i	i
SMILES	BAZ2B inh	HP1b chromo inh	L3MBTL1 block	G9a block	JMJD2A Tudor inh	Sfp PPTase inh
Cc1ccccc1OC(C)C(=O)NCCNC(=O)C(C)Oc1ccccc1C (stereo unspecified)	nt	i	nt	nt	i	nt
Cc1cc2cc(C=O)c(Cl)nc2cc1C	i	i	i	i[0.501 µM]	i	32µM
Cc1ccccc1C(=O)Nc1ccc(S(=O)(=O)N2CCC(c3nc4ccccc4s3)CC2)cc1	i	i	nt	i	i	nt
Cc1cccc(C(=O)NNS(=O)(=O)c2ccc(F)cc2)c1O	i	i	i	i	2µM	i
COC(=O)Nc1ccc2[nH]cc(CCNC(C)=O)c2c1	nt	nt	nt	?	nt	i
CC(=O)N1CCN(c2ccc(NCc3ccc(-c4ccc(Br)cc4)o3)cc2)CC1	nt	i	i	nt	25.1µM	nt
COc1cnc(-c2ccccn2)nc1NC(C)C	3.2µM	i	1µM	56µM	22µM	7.1µM
CCOc1cc(N2CCOCC2)c(OCC)cc1NC(=O)c1ccccc1	?	i	?	?	i	i
COc1cccc2cc(C(=O)C3=C(O)C(=O)N(CCN(C)C)C3c3ccc(F)cc3)oc12 (stereo unspecified)	i	i	i	50.1µM	i	i
O=c1oc2ccc(Cl)cc2nc1/C=C(\O)c1ccco1	35µM	i	nt	8.9µM	89µM	?
Cc1ccc(-n2c(CNC(=O)c3cccs3)nnc2SCC(=O)NO)cc1	i	i	i	i	i[11.4 µM]	i
O=c1sc(Nc2ccccc2)nc2ccccc12	i	i	i	i	i	i
Cc1[nH]n(-c2ccccc2)c(=O)c1N=Nc1cccc(Cl)c1	22.4µM	?	i	nt	?	i
CCc1nc(Nc2cccc(F)c2)c2oc3ccccc3c2n1	?	i	nt	45µM	i	i
Cc1cc(C)c2c(n1)SCC(=O)N2CC(=O)Nc1ccc(F)cc1	i	i	i	i	i	i
O=C1OC(c2ccccc2)(c2ccccc2)N2CCN(C(=O)NCc3ccc(F)cc3)CC12 (stereo unspecified)	nt	nt	nt	nt	i	nt
O=C(OCc1ccccc1)/C(=C(\O)c1ccccc1Br)c1ccc(-c2ccccc2)cn1	56.2µM	i	i	i[2.33 µM]	i	nt
Cc1ccc(-c2cc(-c3ccccc3[N+](=O)[O-])[nH]n2)c(O)c1	?	i	i	i[0.501 µM]	?	i
C=Cc1ccc(Cn2c(C(=O)O)c(CNCCc3ccco3)c3ccc(C)cc32)cc1	45µM	i	nt	?	?	nt
COc1ccc(Cl)cc1NC(=O)c1c(NCc2ccc(C)o2)sc2c1CCCC2	?	i	nt	?	?	nt
CC(C)(C)c1ccc(/C=C/C(=O)c2ccc(NC3=NCCCS3)cc2)cc1	?	i	i	40µM	?	?
CC1CCCC(NC(=O)Cn2cc(C(F)(F)F)cc(Cl)c2=O)C1C (stereo unspecified)	i	i	i	?	i	nt
COc1cc(CN2CCc3ccccc3C2)ccc1O	50.1µM	?	i	14.1µM	20µM	i
O=C1S/C(=C\c2ccc(N3CCOCC3)o2)C(=O)N1Cc1c(F)cccc1Cl	i	i	i	?	?	2.82µM
COc1ccc([C@@H]2[C@H]3C(=O)N(c4cccc(C(F)(F)F)c4)C(=O)[C@H]3ON2C)cc1	i	i	i	44.7µM	i	i
CCC(CO)Oc1cc(NCc2ccc(C(C)(C)C)cc2)c2ncn(C(C)C)c2c1 (stereo unspecified)	nt	i	i	nt	25.1µM	nt
CC1(C)CC(=O)c2sc(NC(=O)c3ccccc3)nc2C1	i	nt	i	nt	nt	i
Clc1ccc(-n2nnnc2-c2cnc3ccccc3c2-c2ccccc2)cc1	i	i	i	14µM	i	i
Clc1ccc(-c2nc(/C=N/N3CCOCC3)c3ccccn23)cc1	nt	i	i	28µM	?	i
